The supplement of paper PMC6555819

These sequences were tested on VDR:RXRa (NR concentration 270 nM, RXRa partner concentration 90 nM) (assay: PBM binding z-score (relative to random genomic background probes); higher = stronger binding; sequences stand for … in GC…GCGATTGACAGCGTAGAATGAAGG).
Method: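 Protein-binding microarray (Agilent 4x180K custom design, double-stranded 60-nt probes: 5' GC cap, 34-nt variable region, 24-nt constant primer region; full probe sequence given). Purified or IVT nuclear receptor:RXRα heterodimers (3:1 NR:RXRα, mostly 270:90 nM) or homodimers were incubated for 1 h in PBS with 2% milk and no ligand, then detected with Alexa488 antibodies. Fluorescence from o1-orientation probes (~5 replicates averaged) was converted to z-scores against 500 random hg19 background probes. Variable regions are seed direct-repeat (DR0–DR5) sites, all their single-nucleotide variants and half-site ablations.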

Q: How did the PBM binding z-score turn out when CCTACGGGGCCAAAGGTCATTGATTCCAATGCTC was run?
A: 5.3

Q: CGTCAAAGTTCAACTAAGGTAACGTATAGCACGC was tested. Which PBM binding z-score did it give?
A: 4.92

Q: How did the PBM binding z-score turn out when CGGACTAGGTCAAAGGACAGTGAAAGGCGACGTA was run?
A: 1.16

Q: How did the PBM binding z-score turn out when CTGAGTAGGTTACGAGGGGGCATTCAGTGCGAAT was run?
A: 5.14

Q: With CCGAGTAGGTTACGAGGGGGCATTCTGTGCGAAT as the sequence, how does the PBM binding z-score read?
A: 4.89

Q: Which PBM binding z-score does the source give for CCTACTGTGCCATTCAGAGGTCATTGATCATATG here?
A: 4.25

Q: Which PBM binding z-score does the source give for GCTAGTTTGTCAGTAAAAGGTCACACACCGGTCG here?
A: 3.95

Q: For CAAACTAGGTCACAGAGGACAAAGTCCGTGCGTA, which PBM binding z-score is on record?
A: 6.52

Q: Which PBM binding z-score does the source give for CTCGAAAGGTCGTGCTCAGGTGAGTATGCCAAAC here?
A: 3.25

Q: For CCCAGTAGGTTACGAGGGGGCATTCAGTGCGAAT, which PBM binding z-score is on record?
A: 5.29

Q: Which PBM binding z-score does the source give for AGAATGAGGTTATACGTAGGTCAGGGAAGAAAGT here?
A: 3.34

Q: CTCGAAAGGTCAGTTGAGGTGAGTATACGGATAA was tested. Which PBM binding z-score did it give?
A: 4.7

Q: Which PBM binding z-score does the source give for ATATATAGGTTAGGGTCATTCAGAAAGTAGGGAA here?
A: 4.75

Q: AAATGTAGGTTAGGGTCATTCAGAAAGTAGGGAA was tested. Which PBM binding z-score did it give?
A: 4.55

Q: How did the PBM binding z-score turn out when CTAACTAGGTCAAAGGACAGTGAAAGGCGACGTA was run?
A: 1.3

Q: ATCGAAAAGTCGAAGGTGAGTATACCCACCCGAA was tested. Which PBM binding z-score did it give?
A: -0.47

Q: Which PBM binding z-score does the source give for AGAATGGGGTTAAGATCAGGGAAACAGAATACAT here?
A: 2.91

Q: Which PBM binding z-score does the source give for CCGAGTAGCTTACGAGGGGGCATTCAGTGCGAAT here?
A: 3.41

Q: Which PBM binding z-score does the source give for CTATGAAGGTTAAGGGGGTCATTCAGTTTGAAAG here?
A: 7.95

Q: TCGAGTAGGTTACGGAGGCATTCAGGGATGAAGA was tested. Which PBM binding z-score did it give?
A: 0.176

Q: How did the PBM binding z-score turn out when CCTACTGGGCCAAAAATGTCATTGATGCCGATAA was run?
A: 0.0323

Q: For ATTTGTAGGTTAGGGTCATTCAGAAAGTAGGGAA, which PBM binding z-score is on record?
A: 4.81

Q: Which PBM binding z-score does the source give for ACTTACGGGTCAACGGGGTTATAGCACGCGTATA here?
A: 7.87

Q: TTACCGAGGTGAAAGGTCGTTGATGCACGCCTTG was tested. Which PBM binding z-score did it give?
A: 3.72

Q: Which PBM binding z-score does the source give for ATATGTAGGTTAGGGTCATTCAGAAAGTAGGGAA here?
A: 4.7

Q: How did the PBM binding z-score turn out when ATATGTAGGTCATCGGGTCATTCAGTTTGCGCAT was run?
A: 6.28

Q: Which PBM binding z-score does the source give for CGTCTAAGGTCAGCAGGTCAGTGAAAGCGACGTG here?
A: 4.3

Q: How did the PBM binding z-score turn out when CGTCAAAGCTCAACTAAGGTAACGTAAAGCACGC was run?
A: 0.0405

Q: CGAACTAGGTCAAAGGACAGTCAAAGGCGACGTA was tested. Which PBM binding z-score did it give?
A: 1.69

Q: How did the PBM binding z-score turn out when TCGAGTAGGTTACGGGGGGATTCAGGGATGAAGA was run?
A: 3.28

Q: Which PBM binding z-score does the source give for GACACAGGGTCAGCTAGAGGCCAGAGTATGGAAA here?
A: 3.19

Q: For CGAACTAGGTCAAAGGACGGTGAAAGGCGACGTA, which PBM binding z-score is on record?
A: 1.12

Q: For CAAAATAGGTCAAGAGGTCAAAGTCCGCTTCCCG, which PBM binding z-score is on record?
A: 6.53

Q: Which PBM binding z-score does the source give for CGTCCAAGGTAAGAGAGGTCAGTGAATGCCGAGT here?
A: 4

Q: Which PBM binding z-score does the source give for CGTCCAAGGTCAATGCAAGGTCAGTGAAAGCATT here?
A: 6.14

Q: Which PBM binding z-score does the source give for ATATGTTGGTTAGGGTCATTCAGAAAGTAGGGAA here?
A: 4.37

Q: TTATCAAGGTGAAAGGTCGTTGATGCACGCCTTG was tested. Which PBM binding z-score did it give?
A: 3.29

Q: With TTGAGTAGGTTACGGGGGCATTCAGGGATGAAGA as the sequence, how does the PBM binding z-score read?
A: 4.34

Q: For TCGAGTAGGTTACGGGGGCATTCCGGGATGAAGA, which PBM binding z-score is on record?
A: 3.83

Q: CCGAGTAGGTTACGAGGGGGTATTCAGTGCGAAT was tested. Which PBM binding z-score did it give?
A: 2.95
